# For some assays here: Measured potencies and affinities stand elsewhere. Activity calls are given as the source filed them.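 Rule for the calls, unless noted: active = primary screen activator hit with a dose response curve and TRPC4 channel activation at any tested dose; inactive = no activation, no dose response, or not a primary hit.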
# Columns and labels:
# [1] = test system: TRPC4 beta (transient receptor potential cation channel C4), mouse; assay: activators of mouse TRPC4 channel, confirmation, cell-based, Fluo4 calcium, HEK293 TRPC4beta/mu-opioid, duplicates, 10 µM (AID 2426;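 active = fluorescence ratio normalized to control raised more than 50% in primary screen plus both repeat runs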); settings: Fluo4 calcium fluorescence, at 10 µM; hits give high values
# [2] = test system: transient receptor potential cation channel C4 beta (TRPC4), mouse; assay: activators of mouse TRPC4 channel, confirmation, cell-based, second round, Fluo4, HEK293 TRPC4beta/mu-opioid, 1 µM (AID 2461;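 active = primary screen active and over 50% activation in each of two duplicate runs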); settings: Fluo4 calcium fluorescence, at 1 µM; hits give high values
# [3] = test system: TRPC4 (transient receptor potential cation channel C4 beta), mouse; assay: positive allosteric modulators of mouse TRPC4, confirmation, cell-based, second round, Fluo-4, HEK293 TRPC4beta/mu-opioid, 1 µM (AID 2554;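 active = primary screen hit whose fluorescence ratio, in both repeats, exceeds the weak agonist control mean by 3 SD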); settings: DAMGO EC20, Fluo-4 calcium flux, at 1 µM; hits give high values
# [4] = test system: TRPC4 beta (transient receptor potential cation channel C4), mouse; assay: positive allosteric modulators of mouse TRPC4, confirmation, cell-based, Fluo-4, HEK293 TRPC4beta/mu-opioid (AID 2555;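 active = primary screen hit whose calcium fluorescence ratio, in both repeats, exceeds the weak agonist control mean by 3 SD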); settings: DAMGO EC20, Fluo-4 calcium flux, at 10 µM; hits give high values
# [5] = target: Short transient receptor potential channel 4 (Mus musculus) (UniProt Q9QUQ5); assay: inhibitors of mouse TRPC4 channel, confirmation, cell-based, Fluo4, HEK293 TRPC4beta/mu-opioid (AID 2636;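 active = calcium signal cut by more than 3 SD below the full-agonist control yet still positive, in both repeats and the earlier primary screen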); settings: DAMGO, Fluo4 calcium flux, at 10 µM; hits give high values
# [6] = target: Short transient receptor potential channel 4 (Mus musculus) (UniProt Q9QUQ5); assay: inhibitors of mouse TRPC4 channel, confirmation, cell-based, second round, Fluo4, HEK293 TRPC4beta/mu-opioid, 1 µM (AID 2637;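 active = calcium signal ratio cut to more than 3 SD under the fully stimulated control mean yet still positive, in both repeats and the primary screen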;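 for inhibition: percent of integrated ratio relative to wells lacking test compound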); settings: Fluo4 calcium flux, DAMGO, at 1 µM; hits give high values
# [7] = target: Short transient receptor potential channel 4 (Mus musculus) (UniProt Q9QUQ5); assay: mouse TRPC4 channel activators, dose response, cell-based, HEK293 TRPC4/mu-opioid, Fluo-4 calcium (AID 434937)
# [8] = target: Short transient receptor potential channel 4 (Mus musculus) (UniProt Q9QUQ5); assay: TRPC4 positive allosteric modulators, dose response, cell-based, HEK293 TRPC4/mu-opioid, Fluo-4 calcium, EC20 DAMGO (AID 434941;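 active = earlier screen potentiator hit that boosts the TRPC4 ion channel at some dose, with a dose response; inactive = no potentiation, no dose response, or not a prior hit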;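 note: calcium entry triggered by an EC20 dose of DAMGO at the co-expressed mu-opioid receptor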)
# [9] = target: Short transient receptor potential channel 6 (Mus musculus) (UniProt Q61143); assay: inhibition of mouse TRPC6 channel, confirmation, selectivity assay for TRPC4 inhibitor project, cell-based, HEK293, membrane potential dye, duplicate (AID 434948;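 active = active in primary screen and both duplicates, each dropping signal beyond three positive-control SD with fluorescence still positive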); settings: HEK293 TRPC6, membrane potential dye fluorescence, at 10 µM, stimulated with maximal-effect acetylcholine; hits give high values
# [10] = target: Short transient receptor potential channel 6 (Mus musculus) (UniProt Q61143); assay: activation of mouse TRPC6 channel, confirmation, selectivity assay for TRPC4 activator project, cell-based, HEK293, membrane potential dye, duplicate (AID 434950;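 active = membrane potential signal rise above negative control mean plus 3 SD in both duplicates, also active in the earlier TRPC4 screen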); settings: HEK293 TRPC6, membrane potential fluorescence, at 10 µM; hits give high values
# [11] = target: Short transient receptor potential channel 6 (Mus musculus) (UniProt Q61143); assay: TRPC6 potentiation by TRPC4 potentiator hits, confirmation, selectivity assay for TRPC4 potentiator project, HEK293 cells, membrane potential dye, duplicate (AID 434952;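 active = compound raising the membrane signal above positive-control mean plus 3 SD in both repeats, and a primary screen hit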); settings: HEK293 TRPC6, membrane potential dye fluorescence, at 10 µM, maximal acetylcholine added after compound; hits give high values
# [12] = target: Short transient receptor potential channel 4 (Mus musculus) (UniProt Q9QUQ5); assay: calcium flux activators in TRPC4/5HT1a cells, counter-screen for TRPC4 activator project, cell-based, second counter screen, HEK293 TRPC4/5HT1a, Fluo-4 (AID 434977;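 active = calcium signal rise above buffer-control mean plus 5 SD in both duplicates, and also a hit in the primary screen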); settings: Fluo-4 calcium flux, at 10 µM; hits give high values
# [13] = calcium flux inhibitors in TRPC4/5HT1a cells, confirmation, counter-screen for TRPC4 inhibitor project, cell-based, second counter screen, HEK293 TRPC4/5HT1a, Fluo-4 (AID 434978;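 active = primary screen active whose calcium signal fell more than 3 SD beyond the full-serotonin control mean in both duplicate plates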;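 for outcome: serotonin given first at submaximal then at maximal dose after compound preincubation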); settings: Fluo-4 calcium flux, at 10 µM, serotonin added to trigger calcium flux; hits give high values
# [14] = test system: TRPC4 (mouse), co-expressed with 5HT1a in HEK293; assay: calcium flux potentiators in TRPC4/5HT1a cells, confirmation, counter-screen for TRPC4 potentiator project, cell-based, second counter screen, HEK293 TRPC4/5HT1a, Fluo-4 (AID 434979;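 active = signal rise over 3 SD above mean of control wells given weak agonist, in both repeats and first screen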); settings: Fluo-4 calcium flux, at 10 µM, serotonin added at its EC20 dose; hits give high values
# [15] = calcium flux activation in mu-opioid HEK293 cells, confirmation, counter-screen for TRPC4 activator project, cell-based, HEK293 mu-opioid receptor line (AID 449723;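 active = hit in primary screen, with calcium signal over 5 SD above buffer well mean in both duplicates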;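 note: counter screen cells carry the mu-opioid receptor alone and lack TRPC4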); settings: Fluo-4 calcium fluorescence, at 10 µM; hits give high values
# [16] = calcium flux enhancement in mu-opioid HEK293 cells, confirmation, counter-screen for TRPC4 allosteric potentiator project, cell-based, HEK293 mu-opioid receptor line (AID 449724;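 active = calcium signal rise more than 3 SD above the low-dose agonist control mean, in both duplicate plates and the primary screen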); settings: Fluo-4 calcium flux, at 10 µM, compound added before EC20 DAMGO stimulus; hits give high values
# Chain of Short transient receptor potential channel 4 (Mus musculus) (Q9QUQ5 whole entry, looked up): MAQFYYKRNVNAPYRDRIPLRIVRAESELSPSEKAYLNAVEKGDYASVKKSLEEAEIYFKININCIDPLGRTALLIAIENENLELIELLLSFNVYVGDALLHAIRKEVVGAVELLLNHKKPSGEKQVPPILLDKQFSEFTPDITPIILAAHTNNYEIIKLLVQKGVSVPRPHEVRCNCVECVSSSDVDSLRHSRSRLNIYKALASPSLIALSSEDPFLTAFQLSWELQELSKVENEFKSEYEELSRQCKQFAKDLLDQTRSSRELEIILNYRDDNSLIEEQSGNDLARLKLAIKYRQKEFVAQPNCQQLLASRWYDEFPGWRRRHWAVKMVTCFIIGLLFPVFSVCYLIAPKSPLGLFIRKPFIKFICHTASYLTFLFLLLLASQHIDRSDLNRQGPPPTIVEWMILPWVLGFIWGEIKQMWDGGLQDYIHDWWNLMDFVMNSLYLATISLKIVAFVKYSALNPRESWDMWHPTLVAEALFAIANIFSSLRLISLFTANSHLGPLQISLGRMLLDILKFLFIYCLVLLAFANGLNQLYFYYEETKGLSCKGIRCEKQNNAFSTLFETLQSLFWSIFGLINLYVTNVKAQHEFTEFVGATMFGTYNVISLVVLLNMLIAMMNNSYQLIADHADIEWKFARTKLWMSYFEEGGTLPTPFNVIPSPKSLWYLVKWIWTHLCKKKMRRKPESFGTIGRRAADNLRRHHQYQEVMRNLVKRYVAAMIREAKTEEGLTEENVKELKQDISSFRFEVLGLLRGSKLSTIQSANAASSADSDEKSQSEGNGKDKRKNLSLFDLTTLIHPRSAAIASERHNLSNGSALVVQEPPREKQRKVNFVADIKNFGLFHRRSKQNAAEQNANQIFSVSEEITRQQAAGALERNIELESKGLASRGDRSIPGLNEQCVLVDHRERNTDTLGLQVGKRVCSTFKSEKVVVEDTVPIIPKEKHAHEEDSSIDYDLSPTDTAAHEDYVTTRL
# Chain of Short transient receptor potential channel 6 (Mus musculus) (Q61143 whole entry, looked up): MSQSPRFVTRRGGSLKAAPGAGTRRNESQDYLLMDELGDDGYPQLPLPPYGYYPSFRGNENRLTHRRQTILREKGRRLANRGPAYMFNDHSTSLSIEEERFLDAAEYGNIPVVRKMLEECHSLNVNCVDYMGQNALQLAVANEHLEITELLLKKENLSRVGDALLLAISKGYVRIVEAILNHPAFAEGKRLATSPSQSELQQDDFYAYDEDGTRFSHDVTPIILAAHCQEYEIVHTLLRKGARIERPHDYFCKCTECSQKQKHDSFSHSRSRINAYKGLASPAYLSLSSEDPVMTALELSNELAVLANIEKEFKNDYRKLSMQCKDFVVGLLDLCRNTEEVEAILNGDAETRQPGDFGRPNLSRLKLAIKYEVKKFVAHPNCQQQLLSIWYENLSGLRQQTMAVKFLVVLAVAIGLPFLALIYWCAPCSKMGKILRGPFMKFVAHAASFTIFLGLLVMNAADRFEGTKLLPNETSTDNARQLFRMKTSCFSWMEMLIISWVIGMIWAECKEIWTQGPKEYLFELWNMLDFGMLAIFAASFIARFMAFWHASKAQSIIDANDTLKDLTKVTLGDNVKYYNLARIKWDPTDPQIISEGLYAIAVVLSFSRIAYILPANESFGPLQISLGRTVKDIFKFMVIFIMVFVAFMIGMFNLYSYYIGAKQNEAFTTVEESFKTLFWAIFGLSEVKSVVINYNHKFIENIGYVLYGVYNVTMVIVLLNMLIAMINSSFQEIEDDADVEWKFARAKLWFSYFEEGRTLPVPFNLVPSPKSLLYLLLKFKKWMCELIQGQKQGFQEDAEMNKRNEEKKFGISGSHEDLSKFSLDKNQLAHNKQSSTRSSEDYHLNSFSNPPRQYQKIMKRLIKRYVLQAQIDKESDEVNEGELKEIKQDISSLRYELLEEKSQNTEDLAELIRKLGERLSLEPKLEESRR
SMILES,outcome [1],outcome [2],outcome [3],outcome [4],inhibition [5],outcome [6],outcome [7],outcome [8],outcome [9],outcome [10],outcome [11],outcome [12],outcome [13],outcome [14],outcome [15],outcome [16],outcome [5],inhibition [6],inhibition [13],inhibition [9]
CC(C)(C)CC(C)(C)NCC(O)COc1ccc2c(c1)CCC2 (centres undefined),inactive,inactive,inactive,inactive,100% (active),inactive,inactive,inactive,inactive,inactive,inactive,inactive,inactive,inactive,inactive,inactive,,,,
O=C(COc1ccc(Cl)cc1)Nc1ccc(C(=O)O)cc1NC(=O)COc1ccc(Cl)cc1,inactive,inactive,inactive,inactive,68% (active),inactive,inactive,inactive,inactive,inactive,inactive,inactive,inactive,inactive,inactive,inactive,,,,
CCOC(=O)C1(Cc2cccc(OC)c2)CCN(Cc2ccc(OC)c(O)c2)CC1,inactive,inactive,inactive,inactive,,inactive,inactive,inactive,inactive,inactive,inactive,inactive,inactive,inactive,inactive,inactive,inactive,,,
COc1ccc(CN2CCN(Cc3ccc(C(F)(F)F)cc3)CC2)c(OC)c1,inactive,inactive,inactive,inactive,95% (active),,inactive,inactive,inactive,inactive,inactive,inactive,,inactive,inactive,inactive,,41% (active),23% (active),
CC1CCN(CCCOc2ccc(OCc3ccccc3)cc2)CC1,inactive,inactive,inactive,inactive,96% (active),inactive,inactive,inactive,inactive,inactive,inactive,inactive,,inactive,inactive,inactive,,,22.7% (active),
COc1ccc(C)cc1N(C(=O)c1snc(C(N)=O)c1N)C(C(=O)NC1CCCC1)c1ccc(F)cc1 (centres undefined),inactive,inactive,inactive,inactive,91% (active),,inactive,inactive,inactive,inactive,inactive,inactive,,inactive,inactive,inactive,,67% (active),41.2% (active),
Cc1nc(N2CCN(c3ccccn3)CC2)c2c(C)c(C(=O)N3CCN(c4ccc(F)cc4)CC3)sc2n1,inactive,inactive,inactive,inactive,99% (active),,inactive,inactive,inactive,inactive,inactive,inactive,inactive,inactive,inactive,inactive,,48% (active),,
Cc1cccc(N2CCN(Cc3ccoc3)CC2)c1C,inactive,inactive,inactive,inactive,72% (active),inactive,inactive,inactive,inactive,inactive,inactive,inactive,,inactive,inactive,inactive,,,25.2% (active),
O=C(CN1CCN(Cc2ccccc2Cl)CC1)N=Nc1c(O)[nH]c2ccccc12,inactive,inactive,inactive,inactive,90% (active),,inactive,inactive,inactive,inactive,inactive,inactive,inactive,inactive,inactive,inactive,,50% (active),,
CCCc1noc2c1/C(=N\O)CC(CC(C)SCC)C2 (centres undefined),inactive,inactive,inactive,inactive,92% (active),inactive,inactive,inactive,inactive,inactive,inactive,inactive,,inactive,inactive,inactive,,,14.8% (active),
CCOC(=O)C1CCN(CC(O)COc2ccc(C(C)(C)C)cc2)CC1 (centres undefined),inactive,inactive,inactive,inactive,,inactive,inactive,inactive,inactive,inactive,inactive,inactive,,inactive,inactive,inactive,inactive,,41.5% (active),
Cc1nc(N2CCN(c3ccccn3)CC2)c2c(C)c(C(=O)N3CCN(c4ccccc4F)CC3)sc2n1,inactive,inactive,inactive,inactive,93% (active),inactive,inactive,inactive,inactive,inactive,inactive,inactive,inactive,inactive,inactive,inactive,,,,
CCN(CC)C(=O)C1CCCN(Cc2cccc(Oc3ccccc3)c2)C1 (centres undefined),inactive,inactive,inactive,inactive,93% (active),,inactive,inactive,inactive,inactive,inactive,inactive,,inactive,inactive,inactive,,53% (active),25.7% (active),
Cc1ccc(-c2c[n+](Cc3cccc(Cl)c3)c3n2CCC3)cc1,inactive,inactive,inactive,inactive,93% (active),,inactive,inactive,inactive,inactive,inactive,inactive,,inactive,inactive,inactive,,76% (active),14.8% (active),
Cc1cc(N2CCCCC2)nc2ccccc12,inactive,inactive,inactive,inactive,83% (active),,inactive,inactive,inactive,inactive,inactive,inactive,,inactive,inactive,inactive,,40% (active),28.5% (active),
Cc1ccc(C)c2nc3sc(C(=O)O)cc3cc12,inactive,inactive,inactive,inactive,83% (active),inactive,inactive,inactive,inactive,inactive,inactive,inactive,,inactive,inactive,inactive,,,30.9% (active),
Cn1c(-c2ccc(F)cc2)cnc1NCc1ccc(F)cc1,inactive,inactive,inactive,inactive,90% (active),,inactive,inactive,inactive,inactive,inactive,inactive,,inactive,inactive,inactive,,68% (active),22.5% (active),
CCC(O)(c1ccc(OC)cc1)C(CN1CCOCC1)c1ccccc1 (centres undefined),inactive,inactive,inactive,inactive,92% (active),,inactive,inactive,inactive,inactive,inactive,inactive,,inactive,inactive,inactive,,52% (active),14.9% (active),
c1ccc(COC(CN2CCCCCC2)CN2CCCCCC2)cc1,inactive,inactive,inactive,inactive,93% (active),inactive,inactive,inactive,inactive,inactive,inactive,inactive,,inactive,inactive,inactive,,,31.1% (active),
Cc1cc(C)c2c(=O)n(CC(=O)NCCCN3CCN(c4ccccc4F)CC3)sc2n1,inactive,inactive,inactive,inactive,90% (active),,inactive,inactive,inactive,inactive,inactive,inactive,inactive,inactive,inactive,inactive,,55% (active),,
Cc1cccc(-n2nc(C)c3c(C(=O)O)cc(-c4cccs4)nc32)c1,inactive,inactive,inactive,inactive,89% (active),inactive,inactive,inactive,inactive,inactive,inactive,inactive,,inactive,inactive,inactive,,,28.2% (active),
O=C(COC(=O)Cn1cnc2ccccc2c1=O)Nc1ccccc1Sc1ccc(Cl)cc1,inactive,inactive,inactive,inactive,62% (active),,inactive,inactive,inactive,inactive,inactive,inactive,,inactive,inactive,inactive,,43% (active),26.1% (active),
COc1ccccc1C(=O)Nc1ccc2c(c1)CCCN2C(=O)c1cccs1,inactive,inactive,inactive,inactive,,inactive,inactive,inactive,inactive,inactive,inactive,inactive,inactive,inactive,inactive,inactive,inactive,,,
COc1ccc2nc(NCc3ccccc3)[nH]c2c1,inactive,inactive,inactive,inactive,94% (active),,inactive,inactive,inactive,inactive,inactive,inactive,,inactive,inactive,inactive,,50% (active),23.6% (active),
Cc1ccc(C)c2c(N)c3c(nc12)CCCCC3 (tested in a mixture with another compound),inactive,inactive,inactive,inactive,97% (active),,inactive,inactive,,inactive,inactive,inactive,,inactive,inactive,inactive,,69% (active),8.52% (active),33.5% (active)
Cc1ccc(Nc2cc(C)nc3c(C)cccc23)cc1,inactive,inactive,inactive,inactive,,,inactive,inactive,,inactive,inactive,inactive,,inactive,inactive,inactive,inactive,54% (active),35.3% (active),22% (active)
CCCC[n+]1c2ccccc2cc2ccccc21,inactive,inactive,inactive,inactive,87% (active),,inactive,inactive,inactive,inactive,inactive,inactive,,inactive,inactive,inactive,,54% (active),18.4% (active),
Cc1c(CCOC(=O)c2ccc([N+](=O)[O-])cc2)sc[n+]1CC(=O)c1ccccc1,inactive,inactive,inactive,inactive,92% (active),inactive,inactive,inactive,inactive,inactive,inactive,inactive,,inactive,inactive,inactive,,,42.9% (active),
CC1CCN(C(C)C(=O)Nc2ccccc2-c2ccccc2)CC1 (centres undefined),inactive,inactive,inactive,inactive,82% (active),,inactive,inactive,inactive,inactive,inactive,inactive,,inactive,inactive,inactive,,36% (active),33.1% (active),

# Source: PubChem BioAssay
